# Hits are enriched below; roughly 9% of the tested compounds scored in any of these assays.
# HP1b chromo inh: HP1-beta chromodomain-methylated histone interaction inhibition; AlphaScreen HP1-beta / biotin-H3K9me3 peptide binding; P83916; hit rate 0.56% among 390,000; AID 540317; Potency, µM (top dose mostly 114 µM), hits mostly inhibitors; further: nearly all actives have a fitted effect of over 70% in size
#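 AlphaScreen: HP1-beta (50 nM) preformed 30 min with biotin-H3(1-18)K9me3 peptide (50 nM) in PBS pH 7.4, 0.01% Tween-20. Compound added for 30 min at RT, then streptavidin donor/nickel chelate acceptor beads (10 ug/mL) for 30 min.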
# G9a block: blocks human histone lysine methyltransferase G9a; G9a H3K9 monomethylation, AlphaScreen, 2 h; Potency, µM (doses to about 102 µM), most hits filed as inhibitors; hit rate 8.8% among 350,000; AID 504332; further: nearly all actives have a fitted effect of over 75% in size
#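 Using a bead-based AlphaScreen, monomethylated H3K9 product from 2 h room-temperature reactions (G9a 20 nM, peptide 500 nM, SAM 20 uM) was detected with 0.5 ug/mL rabbit anti-H3K9me1 antibody.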
# BAZ2B block: inhibitors of human BAZ2B bromodomain | Q9UIF8 | Potency, µM (titrated, usually from 114 µM), actives largely listed as inhibitors | hit rate 4.4% among 360,000 | AlphaScreen BAZ2B-H3K14Ac peptide displacement | AID 504333; further: nearly all actives have a fitted effect of over 60% in size
#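 AlphaScreen displacement: compounds (up to 110uM) incubated 30 min at room temperature with a preformed 50 nM BAZ2B/50 nM biotinylated H3K14Ac peptide complex in PBS pH 7.4 with Tween-20. Donor and acceptor beads at 10 ug/mL final added, 20 min light-protected before reading.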
# 12-LOX inh: blocks human arachidonate 12S-lipoxygenase. purified 12hLO, xylenol orange hydroperoxide absorbance. hit rate 1.1% among 580,000. P18054. Potency, µM (top dose mostly 108 µM), hits mostly inhibitors
#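 Purified human 12hLO (150 nM final) in 25 mM Hepes, 0.01% Triton X-100, pH 7.0 was preincubated 15 min at room temperature with compound. Then 40 uM arachidonic acid was added, 30 min. Hydroperoxide was read by Fe-XO absorbance ratio 573/405 nm.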
# JMJD2A Tudor inh: blocks the human JMJD2A Tudor domain; AID 504339; AlphaScreen JMJD2A-Tudor / H3K4me3 peptide binding; Potency, µM (doses to about 114 µM), actives largely listed as inhibitors; O75164; hit rate 4.4% among 390,000; further: nearly all actives have a fitted effect of over 50% in size
# PLK1 PBD block: inhibitors of human PLK1 polo-box domain binding; P53350; Plk1 PBD binding of FITC phosphopeptide, fluorescence polarization; Potency, µM, usual class: inhibitors; hit rate 2.8% among 360,000; AID 720504; further: series mostly up to about 57 µM; nearly all actives have a fitted effect of over 65% in size
# Numbers stand for hits; - = inactive; ? = inconclusive; . = not tested or not shown; ! = not confirmed by another sample; [ ] = remark or other dose. The call rests on the fitted dose curve; in most records, active means well fitted curve in the direction sought with a large enough effect; inconclusive means small, poorly fitted or top-dose-only effect, or another doubt; inactive means no such curve, though single readings can be large; an effect the other way counts as inactive or inconclusive.
SMILES,HP1b chromo inh,G9a block,BAZ2B block,12-LOX inh,JMJD2A Tudor inh,PLK1 PBD block
CC(C)(C)CN1CCOC[C@H]1c1nc(C(C)(C)C)co1,.,.,.,-,.,.
NC(=O)CC(NC(=O)c1ccccc1)c1ccc(N2CCN(c3ccccn3)CC2)c([N+](=O)[O-])c1 (configuration not stated),-,79µM,-,?,-,-
Fc1ccc(OCCOCCN2CCCC2)cc1,?,.,.,-,6.31µM,-
COc1ccc(CN2CCNC(=O)C2CC(=O)NCCc2nc(C)c(C)s2)cc1C (configuration not stated),-,45µM,-,-,?,-
O=C(NCCN1CCCCC1)c1cc2ccccc2[nH]1,-,?,-,?,-,-
Cc1c(C(=O)Nc2ccc(Nc3ccccc3)cc2)cccc1[N+](=O)[O-],-,40µM,?,-,?,-
CN(C)CC[C@@H](c1ccccc1)c1ccccn1,.,-[21.5 µM],.,.,.,.
O=[N+]([O-])c1ccc(N=Nc2ccc(O)c3ccccc23)cc1,7.9µM,.,.,.,3.2µM,-
Cc1ccsc1[C@@H]1CCN(Cc2ccc(C#CC(C)(C)O)cc2)C[C@H]1O,.,.,.,45µM,.,.
CCCCC(=O)Nc1cccc(NC(=O)CC)c1,-,-[12.7 µM],-,-,-,-
Cc1ccc(C)c(/C(O)=C2/C(=O)C(=O)N(CCN3CCOCC3)C2c2ccco2)c1 (configuration not stated),?,?,22µM,?,79µM,?
COc1ccc(NC(=O)CN(C)C(=O)CN2C(=O)NC3(CCCCC3)C2=O)cc1,-,?,-,-,-,-
COc1cc2ncnc(N(C)Cc3csc(C)n3)c2cc1-c1ccc2c(c1)OCO2,.,.,.,.,8.9µM,.
CCCc1sc(C(=O)Nc2ccccc2O)cc1CC,.,.,.,13µM,.,.
O=C(NC1CCCCC1)C1CCCN(S(=O)(=O)c2cnc[nH]2)C1 (configuration not stated),-,-,-,-,-,-
Cc1ccc(N=Cc2c(O)ccc3ccccc23)cc1F,-,1.3µM,-,-,56µM,-
O=C(Cc1cccs1)N1CCN(c2cc(C(F)(F)F)ncn2)CC1,.,.,.,35µM,.,.
COc1ccc(C(C)=O)cc1COC(=O)CNC(=O)c1ccc(Cl)cc1,-,50µM,-,-,-,?
C=CCn1c(-c2cccc(S(=O)(=O)N3CCOCC3)c2)n[nH]c1=S,-,7.1µM,-,?,7.1µM,-
COc1cccc(Oc2ccc(S(=O)(=O)N3CCCC3)cc2[N+](=O)[O-])c1,-,-,?,-,-,-
N#C/C(=C\c1ccccc1)C(=O)Nc1ccccn1,-,-,-,-,-,-
C=CC[C@@H](CC(=O)OC(C)(C)C)C(=O)OC[C@H]1CCCN1C(=O)[C@@H](CC=C)CC(=O)NCCO,-,.,.,-,-,-
c1nc(NCc2ccc3c(c2)OCO3)c2cc(-c3ccoc3)ccc2n1,-,-[12.7 µM],50µM,?,-,.
Cc1cc(/C=C2\C(=O)NN(c3ccccc3)C2=O)c(C)n1-c1ccccc1O,-,-,-,-,-,-
CCc1cc(CNC(=O)CC2C(=O)NCCN2Cc2ccc(-c3ccccc3)cc2)on1 (configuration not stated),-,50.1µM,-,-,-,-
SMILES,HP1b chromo inh,G9a block,BAZ2B block,12-LOX inh,JMJD2A Tudor inh,PLK1 PBD block
c1ccc(-c2noc(-c3ccncc3)n2)nc1,-,-,.,-,-,-
CN(C)C(=S)Nc1nc2ccccc2s1,?,-[0.501 µM],-,?,3.5µM,11µM
O=c1cc(CN2CCN(c3ccccc3F)CC2)c2cc(O)c(-c3ccccc3)cc2o1,-,-,-,-,89.1µM,?
Cc1ccc(NC(=O)C2(c3ccccc3)CCOCC2)cc1,-,-,-,-,50.1µM,26.7µM
CN1CCN(CCCNC(=O)Cn2c(-c3cccs3)cc3ccccc32)CC1,-,-,-,-,-,.
COc1ccccc1NC(=O)Cc1nc(CCl)cs1,-,6.3µM,56µM,40µM,?,-
Cc1ccc(-n2nnnc2C2CCN(S(=O)(=O)c3ccc(OC(F)(F)F)cc3)CC2)cc1,-,-,-,-,-,.
COc1cc2nc(C3CCC3)n(NC(=O)C3CCC(OC)CC3)c(=O)c2cc1OC (configuration not stated),-,-,-,-,-,-
CN(C)c1ccc(NC(=O)CSc2nnc(C3CCCCC3)n2N)cc1,-,40µM,?,-,?,-
Cc1cccc(NC(=O)COc2cccc3c(=O)n(C)ccc23)c1C,-,-,-,?,-,.
Cc1cc(C(=O)COc2ncnc3ccccc23)c(C)n1C,.,.,.,-,.,.
S=c1[nH]nc(CSc2nc3ccccc3s2)n1Cc1ccccc1,-,3.2µM,-,?,?,-
CCn1c(CCCOc2ccc(Cl)cc2C)n[nH]c1=S,.,.,.,18µM,.,.
COc1c2ccoc2cc2oc(C)cc(=O)c12,-,.,.,-,-,-
O=C1C(Cl)=C(N2CCCCC2)C(=O)C(Cl)=C1c1cnc(N2CCCCC2)s1,?,2.2µM,45µM,.,8.9µM,7.5µM
COc1ccccc1NC(=S)NC(=O)Cc1ccccc1,-,.,.,-,-,-
CCOC(=O)C1CCN(C(=O)CCS(=O)(=O)Cc2ccccc2)CC1,-,50µM,-,-,-,-
CCCOc1ccc(Oc2nc(NC)nc(N3CCOCC3)n2)nn1,-,-,-,-,-,.
CS(=O)(=O)Cc1nc2ccccc2oc1=O,-,40µM,-,-,-,-
COc1ccc(C(=O)OCC(=O)NCc2ccco2)c(OC)c1,.,.,.,-,.,.
COc1ccc(CCC(=O)N2CCCC(Nc3ccc(C)c(C)c3)C2)cc1OC (configuration not stated),-,45µM,?,-,?,?
N=C1N(c2ccccc2)C(=S)C(=Nc2ccccc2)N1c1ccccc1,45µM,.,.,?,25µM,27µM
Cc1cc(/C=C2\SC(=S)NC2=O)c(C)n1C,-,40µM,45µM,?,45µM,-
Cc1nc(=S)n(-c2ccccc2)[nH]1,-,14µM,-,?,7.1µM,-

# Compound activity as filed in PubChem.
